# Rows were chosen to be rich in hits. Some 7.4% of all compounds tested hit in one or more screens of this group.
# ELG1 genotoxic = inducers of genotoxicity in HEK293T ELG1-luciferase cells | HEK293T ELG1-luciferase reporter, luminescence, 16 h | Potency, µM (series often up to 46 µM), inactives show top-dose activity change, positive = activation, hits mostly activators | 330,000 tested, 1.3% active; also: % of control where 0% means no effect; nearly all actives have a fitted effect of over 60% in size
#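 Screening used a luciferase reporter fused to human ELG1 in HEK293T cells. Luminescence was read on a CCD plate imager after 16 hr exposure and 30 min ONE-Glo incubation.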
# SMN2 splice up = enhancers of SMN2 splice variant expression; 210,000 tested, 2.8% active; HEK293 SMN2-luciferase splicing reporter, luminescence, 30-36 h; Potency, µM (doses to about 46.1 µM), for inactives: at the highest dose activity change, positive = activation, usual class: activators; also: % of control where 0% means no effect; nearly all actives have a fitted effect of over 55% in size
#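 HEK293 cells carry an SMN2 […]–luciferase reporter in which exon 7 inclusion puts luciferase in frame. Cells were plated 10-12 h before compound addition, then incubated 30-36 h at 37C. ONE-Glo luminescence was read; sodium butyrate at 4.5 mM final served as control.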
# NPC1 promoter act = NPC1 promoter activation | Huh7 NPC1 promoter luciferase reporter, 24 h | Potency, µM (doses to about 9.22 µM), inactives show at the top dose activation, hits mostly activators | 320,000 tested, 2.4% active | AID 485313; also: % of control where 0% means no effect; nearly all actives have a fitted effect of over 60% in size
#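 Cells: Huh7 expressing luciferase under the NPC1 promoter, 1500/well. Seeded 2 h, compound added, incubated 24 h at 37 °C. Luciferase reagent, 10 min ambient, then luminescence.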
# Rab9 promoter act = Rab9 promoter activation; Huh7 Rab9 promoter-luciferase reporter, luminescence, 24 h; Potency, µM (series often up to 9.22 µM), without a hit: at the top dose activation, negative = inhibition, usual class: activators; 320,000 tested, 2.8% active; also: % of control where 0% means no effect; nearly all actives have a fitted effect of over 60% in size
#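 Rab9 promoter-driven luciferase in stably transfected Huh7 cells; 1500 cells/well rested 2 h, exposed to compound in DMSO for 24 h at 37 °C, 5% CO2. Luminescence read 10 min after adding luciferase reagent at ambient temperature.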
# FLuc counter = counter-screen for miR-21 project: firefly luciferase inhibitors or activators; purified FLuc, Km substrates, luminescence inhibition; Potency, µM (doses to about 57.5 µM), without a hit: at the top dose activity change, negative = inhibition, hits mostly inhibitors; 360,000 tested, 6.9% active;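 also: plate controls were vehicle for no effect and reference inhibitor for full effect; nearly all actives have a fitted effect of over 55% in size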
# Target sequence (P08659 whole entry, looked up): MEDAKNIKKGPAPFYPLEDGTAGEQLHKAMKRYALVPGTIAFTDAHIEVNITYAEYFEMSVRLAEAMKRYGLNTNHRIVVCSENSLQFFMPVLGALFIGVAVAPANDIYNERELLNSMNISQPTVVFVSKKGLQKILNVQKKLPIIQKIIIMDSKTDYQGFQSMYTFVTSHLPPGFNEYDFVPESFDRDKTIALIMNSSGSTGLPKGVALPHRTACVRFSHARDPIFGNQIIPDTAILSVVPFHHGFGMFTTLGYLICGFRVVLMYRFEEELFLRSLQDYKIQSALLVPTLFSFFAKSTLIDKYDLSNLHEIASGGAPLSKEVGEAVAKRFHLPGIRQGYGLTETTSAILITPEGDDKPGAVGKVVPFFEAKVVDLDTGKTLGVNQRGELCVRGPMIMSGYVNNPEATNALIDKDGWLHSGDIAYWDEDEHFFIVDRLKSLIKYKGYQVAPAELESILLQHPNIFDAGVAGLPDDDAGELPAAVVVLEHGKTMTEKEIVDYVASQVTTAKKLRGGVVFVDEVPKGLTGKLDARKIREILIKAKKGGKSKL
#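 Biochemical qHTS of compounds, final roughly 60 µM downward over six points, against 10 nM purified firefly luciferase using Km concentrations of substrates (10 uM D-luciferin, 10 uM ATP) in Tris acetate pH 7.5 buffer; luminescence output.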
# An asterisk follows results filed as active; ? = inconclusive; nt = no result shown; [ ] = remark or other dose. Calls follow the shape of the dose curve; as a rule, active = well fitted curve in the direction sought with a large enough effect; inconclusive = small, poorly fitted or top-dose-only effect, or another doubt; inactive = no such curve, though single readings can be large; an effect the other way counts as inactive or inconclusive. Potency is read from the fitted curve at half-maximal effect.
SMILES,ELG1 genotoxic,SMN2 splice up,NPC1 promoter act,Rab9 promoter act,FLuc counter
CCOc1ccc2nc(SC3CC(=O)N(c4ccc(C)cc4)C3=O)sc2c1 (stereo not drawn),-1%,-92%,2%,-5%,4%
COC(=O)CN1C(C(=O)c2ccccc2)=C(OC(=O)c2ccccc2)c2ccccc2S1(=O)=O,nt,-5%,nt,nt,-4%
COc1ccc(NC(=O)c2cc3nc(-c4ccc(C)c(C)c4)cc(C(F)(F)F)n3n2)cc1,nt,0%,nt,nt,1%
O=C(O)CSc1nc2sc3c(c2c(=O)n1Cc1ccccc1)CCCCC3,?,nt,24%,22%,?
CN(C)c1ccc(C(CNC(=O)c2ccc(C(C)(C)C)cc2)N2CCCC2)cc1 (stereo not drawn),nt,nt,nt,nt,4%
CC(=O)c1ccc(OCc2cc(C(=O)N3CCCCC3c3cccnc3)no2)cc1 (stereo not drawn),?,nt,?,?,27µM*
CCN(CC)C(=O)C1CCCN(c2ncnc3c2cnn3-c2cccc(C)c2)C1 (stereo not drawn),?,-18%,-3%,-7%,?
O=C(Nc1cccc(F)c1)Nc1ccc2c(c1)CCC2,?,nt,2.5µM*,2.5µM*,3.4µM*
COc1ccc(-c2nc(C#N)c(NCC3CCCO3)o2)cc1 (stereo not drawn),13%,?,22%,21%,13µM*
Cc1c(C(=O)NCc2ccc(F)cc2)sc2nc(-c3ccccc3)cn12,nt,nt,nt,nt,-10%
O=C(O)c1ccc2nc(-c3cc4cc(F)ccc4oc3=O)[nH]c2c1,nt,nt,nt,nt,5.4µM*
COc1ccc(Cl)cc1C(=O)Nc1ccc(OCC(=O)N2CCOCC2)cc1,-6%,nt,6%,-4%,?
Cc1cc(NC(=O)NCc2ccccc2)c(=O)n(Cc2ccccc2F)c1,14%,nt,11%,20%,5.4µM*
COc1ccc(OCc2cc(C(=O)N3CCC(c4ccccc4)CC3)no2)c(Cl)c1,16%,nt,?,2.8µM*,24µM*
COc1ccc(C(=O)Nc2ccccc2C(=O)Nc2cccnc2)cc1,?,nt,30%,26%,4.3µM*
Cc1ccccc1-c1nc(NCCN2CCOCC2)c2ccccc2n1,nt,2%,nt,nt,nt
Cc1cc(=O)[nH]c2nnc(SCc3ccc(Cl)c(Cl)c3)n12,nt,nt,nt,nt,-11%
Cc1cc(-c2ccc(N3CCOCC3)cc2)nc2ccccc12,?,nt,?,?,1.5µM*
CNc1ccc(-c2nc(-c3ccncc3)no2)cc1[N+](=O)[O-],nt,nt,nt,nt,-3%
CCCCC[C@H](O)/C=C/[C@H]1OC(=O)C[C@H](O)[C@@H]1C/C=C\CCCC(=O)O,nt,-4%,nt,nt,nt
CN(C)c1ccc(C(=O)OCC(=O)N2CCCCCC2)cc1,11%,22%,?,3.5µM*,?
Cc1ccc(NC(=O)C(=O)c2cn(CC(=O)N3CCCCC3)c3ccccc23)cc1,-1%,4%,1%,-2%,9.5µM*
O=C1CS(=O)(=O)C2(C(=O)N(Cc3ccccc3Cl)c3ccccc32)N1c1ccc(F)cc1 (stereo not drawn),nt,nt,nt,nt,1%
COc1cc2ccccc2cc1C(=O)Nc1nccs1,12%,nt,3.2µM*,?,8.5µM*
O=[N+]([O-])c1ccc(O)c(/C=N/Nc2ccc(Cl)nn2)c1,7%,-66%,3.2µM*,-5%[1.84 µM],?
SMILES,ELG1 genotoxic,SMN2 splice up,NPC1 promoter act,Rab9 promoter act,FLuc counter
Cc1ccc(NC(=O)CSc2nnc(NC(=O)NC3CCCCC3)s2)cc1,nt,nt,nt,nt,0.95µM*
CCOc1ccc(CCNC(=O)c2cc3cccc4c3n2CCS4)cc1,nt,nt,nt,nt,-13%
CCCn1c(C)nc2c(Nc3ccccc3)nc(C)nc21,nt,-4%,nt,nt,nt
Cc1ccccc1-c1noc(-c2ccc(O)cc2)n1,?,?,?,29%,4.8µM*
COc1cccc(C2CC(=O)N(c3ccc(F)cc3)C3=C2C(=O)OC3)c1OC (stereo not drawn),nt,14%,nt,nt,2%
COC(=O)N1CCC[C@@]2(CCN(C(=O)Nc3ccc(OC)cc3)C2)C1,nt,2%,nt,nt,nt
O=C(N/N=C/c1ccsc1)c1ccc2ccccc2n1,13%,27%,22%,?,21µM*
CC1(C)CCCN(Cc2c(O)ccc3c(=O)c(-c4nc5ccccc5s4)c(N)oc23)C1,?,nt,11%,?,6µM*
COc1ccc(/C=C/C(=O)NC2=NCCS2)cc1OC,?,?,2.8µM*,4µM*,-11%
CCOC(=O)c1ccc(NC(=O)Cc2noc3ccc(C)cc23)cc1,nt,nt,nt,nt,8.5µM*
COc1ccccc1CNC(=O)c1oc2c(c1C)-c1nn(Cc3ccc(Cl)cc3)cc1CC2,nt,nt,nt,nt,-7%
O=C1CCCc2cc(S(=O)(=O)NCC3CCC(C(=O)NCc4ccccc4Cl)CC3)ccc2N1 (stereo not drawn),nt,nt,nt,nt,-16%
COc1ccccc1Cc1nc(-c2ccc(Br)o2)no1,9%,8%,16%,12%,19µM*
CCCc1cc(=O)[nH]c(Nc2cc(OC)ccc2OC)n1,-2%,1.3µM*,1%,-1%,0%
O=C1CC(SC(=NCc2ccc3c(c2)OCO3)Nc2ccccc2)C(=O)N1 (stereo not drawn),3%,16%,1%,1%,0%
O=C(Nc1ccccc1C(=O)O)c1cccc(C(=O)Nc2ccccc2C(=O)O)c1,-16%,nt,0%,1%,19µM*
O=Cc1ccc(N2CCCC2)c([N+](=O)[O-])c1,1%,-3%,-3%,-3%,-2%
O=C(NCc1cccs1)c1noc2c1CCCCC2,18µM*,29%,?,?,?
Cc1ccc(NC(=O)CCN2C(=O)C3CCCCC3C2=O)c(O)c1 (stereo not drawn),2%,nt,0%,-5%,2%
Cn1c(CNc2ccccc2O)nc2ccccc21,8%,15%,11%,-5%,?
Cc1c(N=C2C=CC(=O)c3ccccc32)c(=O)n(-c2ccccc2)n1C,-4%,-18%,-19%,-12%,?
CCc1ccc(NC(=O)c2ccc3ncsc3c2)cc1,?,8.9µM*,1.4µM*,3.5µM*,2.7µM*
CCOC(=O)c1ccc(NC(=O)c2csc3c2CCCC3)cc1,nt,-7%,nt,nt,?
Cc1ccccc1C(=O)Nc1ccccn1,nt,-19%,nt,nt,-13%
C=CC[C@@H]1[C@H](O)CC[C@@]2(C)[C@H]1CC[C@@H]1[C@@H]2CC[C@]2(C)C([C@H](C)CCCC(C)C)CC[C@@H]12 (stereo partly drawn),nt,-12%,nt,nt,nt
SMILES,ELG1 genotoxic,SMN2 splice up,NPC1 promoter act,Rab9 promoter act,FLuc counter
NC(CSS(=O)(=O)O)=N[C@@H]1C[C@H]2CC[C@@H]1C2,nt,-8%[9.22 µM],nt,nt,nt
COc1ccc(NC(=O)N2CCc3ccccc32)cc1,?,3.2µM*,0.63µM*,0.4µM*,1.7µM*
COc1ccc(/C=C/c2nc(-c3ccccc3O)n[nH]2)cc1,?,4µM*,3.5µM*,3.5µM*,3.8µM*
CCCCOc1ccc(-c2cn3ccccc3n2)cc1[N+](=O)[O-],?,6.3µM*,?,2.8µM*,2.1µM*
CCOC(=O)c1c(SCC(=O)Nc2nccs2)nc(C)c(C)c1C,?,nt,2.8µM*,2.5µM*,-1%
Cc1nc2c3cnn(-c4ccc(C)c(C)c4)c3ncn2n1,?,11µM*,2µM*,2µM*,6.7µM*
